Growth data for 19 compounds are collected here from PubChem BioAssay (NCI).

The panel holds about 83,000 compounds, 20% with a hit somewhere; the sample as a whole holds those more often.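 Assay: single dose, 48 h. Readout: percent growth (0 = no net growth; negative = cell death). Active: <10.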 A number with no mark means an inactive call. Active and inactive are the calls of the source.

Test systems include T-47D breast; BT-549 breast; MDA-MB-435 melanoma; MCF7 breast; HCT-116 colon; HCC-2998 colon; KM12 colon.
Common to all, as to assay: NCI-60 one-dose screen, 48 h (100 = growth as untreated, 0 = no growth, -100 = all killed)
Conditions in all cases: 10 µM unless noted

With `NC(=O)c1cc(I)ccc1NC(=O)/C=C/c1ccccc1`, the growth in the assay on T-47D breast was 122%; with BT-549 breast it was 61.5%; in the assay with MDA-MB-435 melanoma, -30.5% (active); with MCF7 breast, 2.18% (active); with HCT-116 colon it was 8.52% (active); in the assay on HCC-2998 colon it was -62.3% (active). In the assay with KM12 colon, the growth was 8.98% (active).
`CCSc1nc2scc(C)c2c(=O)[nH]1`: the growth in the assay on T-47D breast is 101%; in the assay with BT-549 breast, 96.8%; in the assay on MDA-MB-435 melanoma, 105%; in the assay on MCF7 breast it was 96.3%; in the assay on HCT-116 colon it was 101%; in the assay with HCC-2998 colon, 106%. For the same compound, the growth in the assay with KM12 colon was 103%.
Turning to `CC(=O)c1c(C)nc(SCC(=O)Nc2cccc(O)c2)n1-c1ccc(Cl)cc1`, the growth is 95.9% in the assay on T-47D breast; 93.1% with BT-549 breast; 84.7% with MDA-MB-435 melanoma; 91.1% in the assay on MCF7 breast; 94.8% in the assay with HCT-116 colon; 99.3% in the assay on HCC-2998 colon. In the assay with KM12 colon, the growth was 93.7%.
Turning to `CCN1C(=S)N(c2ccccc2)C2NC(=S)N(/N=C/C=C/c3ccccc3OC)C21` (stereo not given), the growth was 66.7% with T-47D breast; 9.74% (active) with BT-549 breast; -31% (active) with MDA-MB-435 melanoma; 16.7% in the assay with MCF7 breast; 10.5% with HCT-116 colon; 17.2% in the assay on HCC-2998 colon. Also, the growth in the assay with KM12 colon is 7.72% (active).
Regarding `COc1ccc(Nc2nc(-c3cc(O)c(C)c(C)c3O)cs2)cc1`, the growth in the assay on T-47D breast is 39.5%; in the assay with BT-549 breast it was 79.1%; in the assay on MDA-MB-435 melanoma, 7.82% (active); with HCT-116 colon it was 82.5%; in the assay on HCC-2998 colon, 110%; in the assay on KM12 colon, 23.7%.
For the compound `O=c1c2cccc3c(N4CCCC4)ccc(c32)c2nc3ccccc3n12`, the growth is 72.2% in the assay on T-47D breast; 71.2% in the assay on BT-549 breast; 103% with MDA-MB-435 melanoma; 50.1% with MCF7 breast; 54.7% in the assay with HCT-116 colon; 70.3% with HCC-2998 colon. Moreover, in the assay on KM12 colon, the growth was 87.9%.
`OCCn1cc(-c2nc(-c3c[nH]c4ncccc34)cs2)c2cc(F)ccc21`: the growth with T-47D breast was 35.2%; with BT-549 breast, 68.7%; in the assay on MDA-MB-435 melanoma it was 5.03% (active); with MCF7 breast it was 48.1%; in the assay with HCT-116 colon, 62.4%; in the assay with HCC-2998 colon, 65.3%. The growth in the assay with KM12 colon is 28.4%.
Take `Cn1ccnc1C(=O)/C=C/c1ccc(C(=O)Nc2ccccc2O)cc1`: the growth in the assay with T-47D breast was 2.47% (active); in the assay with BT-549 breast, 28.4%; with MDA-MB-435 melanoma, 69.3%; in the assay with MCF7 breast, 10.2%; with HCT-116 colon it was 11.6%; in the assay with HCC-2998 colon, 82.7%. Also, in the assay with KM12 colon, the growth was 15.2%.
Turning to `O=C(Nc1ccc(Oc2cccc(Cl)c2)c(Cl)c1)c1cnccn1`, the growth was 40.7% in the assay with T-47D breast; 57.4% with BT-549 breast; -39.7% (active) with MDA-MB-435 melanoma; 20.9% with HCT-116 colon; 50.8% in the assay on HCC-2998 colon; 20.7% in the assay on KM12 colon.
Turning to `COc1ccc(C2=C(Nc3ccc(C(=O)Nc4ccccc4)cc3)C(=O)N(C)C2=O)cc1`, the growth in the assay with T-47D breast was 68.8%; in the assay with BT-549 breast, 115%; in the assay with MDA-MB-435 melanoma it was 106%; in the assay on MCF7 breast it was 102%; in the assay on HCT-116 colon, 107%; in the assay with HCC-2998 colon, 98.5%. The growth in the assay with KM12 colon was 91.6%.
For `Fc1ccc(CNc2c3ccccc3nc3ccccc23)c(F)c1`, the growth in the assay on T-47D breast was 47.4%; in the assay on BT-549 breast, 82.8%; in the assay with MDA-MB-435 melanoma it was 66.5%; in the assay with MCF7 breast it was 10.2%; with HCT-116 colon it was 14.2%; in the assay on HCC-2998 colon, 41.3%. The growth in the assay with KM12 colon is 60%.
For the compound `O=C(/C=C/c1cccc(Cl)c1)c1cccc(OCCCOc2cccc(C(=O)/C=C/c3cccc(Cl)c3)c2)c1`, the growth in the assay with T-47D breast is 90.4%; in the assay on BT-549 breast, 90.2%; with MDA-MB-435 melanoma, 102%; with MCF7 breast, 20.8%; in the assay with HCT-116 colon, 37%; with HCC-2998 colon it was 109%. Moreover, in the assay on KM12 colon, the growth was 96.8%.
For `CCOC(=O)n1cc(-c2nonc2-c2cn(C(=O)OCC)c3ccc(Br)cc23)c2ccccc21`, the growth with T-47D breast was 52.9%; with BT-549 breast, 98.3%; in the assay with MDA-MB-435 melanoma, 99.9%; in the assay on MCF7 breast it was 69.6%; in the assay on HCT-116 colon, 62.7%; with HCC-2998 colon, 86.9%.
In the case of `CCOC(=O)c1csc(NC(=O)COc2ccc(/C=C3\Oc4ccccc4C3=O)cc2)n1`, the growth with T-47D breast is 97.5%; in the assay on BT-549 breast, 88.3%; with MDA-MB-435 melanoma, 58.6%; with MCF7 breast it was 69%; in the assay on HCT-116 colon, 82.5%; in the assay on HCC-2998 colon, 106%. For the same compound, the growth with KM12 colon is 88.7%.
`O=c1c2cnn(-c3ccccc3)c2n2c(CN3CCOCC3)nnc2n1-c1ccccc1`: the growth with T-47D breast is 81.9%; with BT-549 breast, 75.2%; in the assay on MDA-MB-435 melanoma, 112%; in the assay with MCF7 breast, 99.3%; in the assay with HCT-116 colon it was 78.8%; in the assay with HCC-2998 colon, 104%. For the same compound, in the assay on KM12 colon, the growth was 101%.
Turning to `O=C(Nc1cccc(-c2ccc(N3CCOCC3)nn2)c1)Nc1cccc(C(F)(F)F)c1`, the growth in the assay on T-47D breast is 8.63% (active); in the assay on BT-549 breast, 40.9%; in the assay with MDA-MB-435 melanoma it was 69.7%; in the assay on MCF7 breast, 55.3%; in the assay with HCT-116 colon, 68.2%; in the assay on HCC-2998 colon, 109%. For the same compound, the growth in the assay on KM12 colon was 55.5%.
Consider `COc1ccc(NC2=C(I)C(=O)c3ncccc3C2=O)cc1`, for which the growth was -32.7% (active) in the assay with T-47D breast; -6.34% (active) in the assay on BT-549 breast; -88.9% (active) with MDA-MB-435 melanoma; -53.5% (active) in the assay on MCF7 breast; 2.09% (active) in the assay on HCT-116 colon; 47.6% with HCC-2998 colon. The growth in the assay on KM12 colon was 15.3%.
With `O=C(c1ccncc1)N1N=C(c2ccc(Cl)cc2)C[C@H]1c1cn(-c2ccccc2)nc1-c1ccccc1`, the growth was 87.6% in the assay with T-47D breast; 92.5% with BT-549 breast; 89.3% with MDA-MB-435 melanoma; 74.8% with MCF7 breast; 73.5% in the assay on HCT-116 colon; 92.2% with HCC-2998 colon. Further, the growth in the assay on KM12 colon is 86.1%.
On to `CCOC(=O)c1c(NC(=O)c2ccc(Cl)cc2)sc2c(CN(C)C)c(O)ccc12`, for which the growth was 71.4% in the assay on T-47D breast; 100% with BT-549 breast; 76.7% in the assay on MDA-MB-435 melanoma; 66.6% in the assay with MCF7 breast; 70.7% in the assay with HCT-116 colon; -71.7% (active) in the assay on HCC-2998 colon. Besides, the growth with KM12 colon is 87.9%.
